Sampled rows, rich in hits. Any-hit rate of the full collection: about 19%.
HT1080 IDH1KD tx: kills HT-1080 cells with IDH1 knockdown. HT-1080 IDH1 knockdown viability, ATP luminescence, 48 h. Potency, µM (top dose mostly 46.1 µM), for the others: top-dose activity, negative = toxicity, most hits filed as cytotoxic. 360,000 compounds, 2% hits;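 also: potency is read from the fitted curve at half-maximal effect; 0% = DMSO wells and -100% = cell-free medium wells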
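Using the IDH1-knockdown HT-1080 line run in the same batch and compound series as the NT line, viability after 48 h at 37 °C was determined by CellTiter-Glo luminescence and expressed as % activity.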
IL-1B inflam inh: inhibitors of inflammasome signaling (IL-1 beta secretion); THP-1 LPS/ATP IL-1B secretion, AlphaLISA, 16 h; hits give low values; activity change, % at 57.5 µM; 360,000 compounds, 4.7% hits; AID 743279; in the data active = activity change below about -50%; inconclusive = mostly about -30% to -49%
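Secreted IL-1B measured by AlphaLISA bead assay after 16 h compound exposure of THP-1 cells; compounds (final up to 57.5 uM) added 1 h before LPS (250 ng/mL) and ATP (1.25 mM) stimulation; lower signal means less secretion.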
DT40 TDP1 no CPT: qHTS for Inhibitors of human tyrosyl-DNA phosphodiesterase 1 (TDP1): qHTS in cells in absence of CPT; 420,000 compounds, 15% hits; DT40 Tdp1-/- hTDP1 cells, no CPT, ATP luminescence, 48 h; Potency, µM (top dose mostly 46.2 µM), inactives show top-dose activity change, negative = growth inhibition, most hits filed as inhibitors; also: potency is read from the fitted curve at half-maximal effect; nearly all actives have a fitted effect of over 55% in size
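Chicken DT40 Tdp1-/- cells complemented with human TDP1, screened without camptothecin (DMSO vehicle only), 400 cells/well. Compounds pin-transferred, cells incubated at 37 °C for at least 48 hr. Growth read as ATP-dependent luminescence (CellTiter-Glo, 30 min at RT).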
TDP1 cell CPT: growth inhibition of DT40 Tdp1-/-;hTDP1 cells with camptothecin (screen for TDP1 inhibitors); Potency, µM (titrated, usually from 46.2 µM), inactives show at the top dose activity change, negative = growth inhibition, usual class: inhibitors; 420,000 compounds, 12% hits; chicken DT40 Tdp1-/-;hTDP1 cells + 20 nM CPT, ATP luminescence, 48 h; also: potency is read from the fitted curve at half-maximal effect; nearly all actives have a fitted effect of over 55% in size
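Chicken DT40 Tdp1-/- cells stably complemented with human TDP1 were seeded at 400 cells/well in medium containing 20 nM camptothecin, exposed to pin-transferred compounds, and grown at 37 °C for at least 48 hr. Viability was read as ATP luminescence.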
ELG1 repair inh: inhibitors of ELG1-dependent DNA repair in HEK293T cells; HEK293T ELG1-luciferase reporter, luminescence, 16 h; DNA damage induced by 5-fluorouridine; Potency, µM (highest dose often 46.1 µM), without a hit: top-dose activity change, negative = inhibition, actives largely listed as inhibitors; 330,000 compounds, 2.3% hits; AID 504467; also: potency is read from the fitted curve at half-maximal effect; nearly all actives have a fitted effect of over 55% in size
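DMSO vehicle served as the neutral condition. Each well held 2,000 cells given 5-fluorouridine plus compound; after 16 hr at 37 °C/5% CO2, ONE-Glo was added and luciferase measured 30 min later.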
HT1080NT lethal: kills 2HG-producing HT-1080-NT fibrosarcoma cells. Potency, µM (series often up to 46.1 µM), for the others: at the top dose activity, negative = less viability, most hits filed as cytotoxic. 360,000 compounds, 1.6% hits. HT-1080-NT fibrosarcoma viability, CellTiter-Glo ATP luminescence, 48 h;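 also: NT is the 2HG producing partner of a matched IDH1 knockdown line; potency is read from the fitted curve at half-maximal effect; 0% = DMSO-treated cells and -100% = media-only wells without cells; nearly all actives have a fitted effect of over 55% in size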
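750 cells/well, RPMI + 5% FBS; 2 h settle, compound pin-transfer, 48 h at 37 degrees C. CellTiter-Glo 10 min RT, luminescence. Normalized to DMSO and media-only wells.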
Active calls of the source: *; ? = inconclusive; . = no result shown. Unless noted, calls follow the shape of the dose curve; as a rule, active = well fitted curve in the direction sought with a large enough effect; inconclusive = small, poorly fitted or top-dose-only effect, or another doubt; inactive = no such curve, though single readings can be large; an effect the other way counts as inactive or inconclusive. Unless noted, % is scaled to controls: 0 for no effect and ±100 for the full control effect.

SMILES | HT1080 IDH1KD tx | IL-1B inflam inh | DT40 TDP1 no CPT | TDP1 cell CPT | ELG1 repair inh | HT1080NT lethal
CC(C)(C)c1ccc(S(=O)(=O)Nc2cccnc2)cc1 | -21% | 9 | ? | ? | 1% | 3%
CCOC(=O)N1CCN(S(=O)(=O)c2ccc(OC)c(Cl)c2Cl)CC1 | -8% | -3 | 13µM* | ? | -18% | -9%
Cc1ncc(C[n+]2csc(CCOP(=O)(O)O)c2C)c(N)n1 | . | . | -11% | -10% | . | .
CC(C(=O)Nc1ccccc1-c1ccccc1)N1CCN(Cc2ccccc2)CC1 (stereo unspecified) | -9% | -54* | ? | ? | -11% | -14%
COc1ccc2c(c1)CSC(c1ccccc1)C2=O (stereo unspecified) | 3% | ? | ? | ? | . | ?
O=C(CN1CCCC1)Nc1c2c(nc3ccccc13)N(Cc1ccccc1)CC2 | ? | -6 | -30% | 21µM* | -2% | ?
Cc1cccc(/C=C/C(=O)c2cc(Br)ccc(=O)c2O)c1 | ? | ? | 3.3µM* | 3.3µM* | ? | ?
CC(=O)c1ccc(NC(=O)CC23CC4CC(C2)CC(n2nnc(C)n2)(C4)C3)cc1 | 5% | -12 | 13µM* | ? | -29% | 0%
COC(=O)N1CCC2(CCN(C(=O)Nc3ccc(OC)cc3)CC2)CC1 | . | . | -13% | 6% | . | .
CCCOc1nc(N)c(C#N)c(-c2ccccc2F)c1C#N | -8% | -6 | ? | 16µM* | -23% | -1%
CC(Oc1cccc(Cl)c1)C(=O)Nc1ccccc1C(=O)N1CCCCC1 (stereo unspecified) | -4% | -7 | ? | 23µM* | -8% | -2%
COCCn1cc(C(=O)NCCN(C)C)c2c3ccccc3n(C)c2c1=O | 2% | 23 | ? | -14% | 17% | 12%
Cc1ccccc1CNC(=O)CN1C(=O)CCCc2ccccc21 | . | . | -17% | -7% | . | .
Cc1cn([C@H]2C[C@H](O)[C@@H](CCC(=O)NC(c3ccccc3)c3ccccc3)O2)c(=O)[nH]c1=O | 4% | 0 | 1% | 7% | . | 10%
CC(C)n1c(=O)c2ccccc2n1Cc1cn(Cc2ccccc2)nn1 | 13% | -20 | -8% | -22% | . | 18%
FC(F)(F)c1cnc(NNC(=S)Nc2ccc(Cl)cc2)c(Cl)c1 | ? | -99* | 13µM* | 10µM* | ? | ?
NC12CCc3c(no[n+]3[O-])C1(O)CC(c1ccccc1)=[N+]2[O-] (stereo unspecified) | 4% | 4 | -6% | 3% | 13% | -9%
Cc1cc(OCC(=O)OCC(=O)NCC2CCCO2)ccc1Cl (stereo unspecified) | 5% | 14 | -22% | -2% | 7% | 9%
C=CCn1c[n+](CC(=O)c2ccc(Br)s2)c2ccccc21 | -9% | -65* | 12µM* | 21µM* | -5% | -21%
CC(=O)c1ccc(NC(=O)Cn2cc(S(=O)(=O)Cc3ccccc3Cl)c3ccccc32)cc1 | . | . | -10% | -23% | . | .
COc1ccc(NC(=O)CN2CCCCC2)cc1S(=O)(=O)N1CCCCC1 | -7% | 21 | 6% | 15% | -1% | 2%
Clc1ccc(-n2nnnc2-c2cnc3ccc(Cl)cc3c2-c2ccccc2)cc1 | 9% | -14 | ? | ? | ? | 8%
CN1c2ccsc2/C(=N/Nc2ccc(F)cc2)CS1(=O)=O | ? | 23 | 2.6µM* | 2.1µM* | ? | -25%
CCCn1c(=O)c2sccc2n2c(CCCC(=O)NCC3CCCO3)nnc12 (stereo unspecified) | 1% | 10 | 16% | -9% | 7% | -3%
O=C(CN1C(=O)/C(=C/c2cccc(Br)c2)SC1=S)N1CCCC1 | 4% | -10 | 9.2µM* | 3.3µM* | 2% | 3%
